Laboratory results taken from the supplement of paper PMC10849652.
Targets with a hit are over-represented here; the source holds about 8,800 in all. About 0.5% of all pairs of compound and target were hits.

Experiments:
Assay in all cases: log2 fold change, soluble protein after heating vs DMSO (PISA); higher = thermal stabilisation; K562 lysate, 10 uM; active = over 0.2 and 3.5 SD of the protein, either way, in both replicates (recomputed)
[1] = compound: CCCS(=O)(=O)Nc1ccc(F)c(C(=O)c2c[nH]c3ncc(-c4ccc(Cl)cc4)cc23)c1F [vemurafenib]
Method in brief: (§1)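 A 30 min treatment with 10 μM compound was applied to crude K562 extract at 1 mg/mL protein in PBS pH 7.4 with 1 mM MgCl2. Heating for 3 min spanned 48°C-58°C, after which aliquots were pooled, adjusted to 0.5% NP-40 at 4°C and spun at 21,000xg for 90 min. TMTpro 16plex LC-MS/MS of the supernatant, with channel sums equalised, gave values recorded as log-two fold change in thermal stability against solvent controls, from duplicates.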

[2] = compound: CCCS(=O)(=O)Nc1ccc(F)c(C(=O)c2c[nH]c3ncc(Cl)cc23)c1F
Method in brief: as §1

[3] = compound: CCN(CCCOc1ccc2c(Nc3cc(CC(=O)Nc4cccc(F)c4)[nH]n3)ncnc2c1)CCOP(=O)(O)O [barasertib]
Method in brief: as §1

[4] = compound: CC[C@@H]1C(=O)N(C)c2cnc(Nc3ccc(C(=O)NC4CCN(C)CC4)cc3OC)nc2N1C1CCCC1
Method in brief: as §1

[5] = compound: CC[C@@H]1C(=O)N(C)c2cnc(Nc3ccc(C(=O)N[C@H]4CC[C@H](N5CCN(CC6CC6)CC5)CC4)cc3OC)nc2N1C(C)C [volasertib]
Method in brief: as §1

[6] = compound: CCn1c(C(=O)N(C2CC2)C2CC2)cc2c3c(ncn3C)c(Nc3cc(C)n(C)n3)nc21
Method in brief: as §1

[7] = compound: CCn1cc(-c2ccnc3[nH]c(-c4cccc(CN(C)C)c4)cc23)c(-c2ccc(NC(=O)N(C)C)cc2)n1
Method in brief: as §1

[8] = compound: CN1CCC(CNc2ccc3ncc(-c4cccc(OC(F)(F)F)c4)n3n2)CC1
Method in brief: as §1

[9] = compound: CN1CCN(CCOc2cc(OC3CCOCC3)c3c(Nc4c(Cl)ccc5c4OCO5)ncnc3c2)CC1 [saracatinib]
Method in brief: as §1

[10] = compound: CN1CCN(c2nc(C3=C(c4c[nH]c5ccccc45)C(=O)NC3=O)c3ccccc3n2)CC1 [sotrastaurin]
Method in brief: as §1

Measured: log2 fold change

PEF1 (UniProt Q9UBV8)
Sequence of UniProt Q9UBV8 (Q9UBV8 whole entry, looked up): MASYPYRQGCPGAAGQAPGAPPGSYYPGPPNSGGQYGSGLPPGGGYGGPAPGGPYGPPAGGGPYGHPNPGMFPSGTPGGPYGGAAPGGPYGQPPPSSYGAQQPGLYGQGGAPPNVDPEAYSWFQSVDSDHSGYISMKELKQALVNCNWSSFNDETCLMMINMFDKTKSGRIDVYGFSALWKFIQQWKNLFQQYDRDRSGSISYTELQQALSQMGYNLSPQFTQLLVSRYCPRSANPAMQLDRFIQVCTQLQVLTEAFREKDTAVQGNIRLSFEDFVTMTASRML
inactive: [1] -0.025 | [2] 0.015 | [3] 0.189 | [4] 0.033 | [5] 0.009 | [6] -0.001 | [7] -0.116 | [8] -0.043 | [9] -0.025 | [10] -0.016

PDS5A (UniProt Q29RF7)
inactive: [1] 0.023 | [2] 0.031 | [3] 0.064 | [4] -0.057 | [5] -0.029 | [6] 0.054 | [7] -0.12 | [8] -0.019 | [9] 0.007 | [10] 0.026

PCIF1 (UniProt Q9H4Z3)
Sequence of UniProt Q9H4Z3 (Q9H4Z3 whole entry, looked up): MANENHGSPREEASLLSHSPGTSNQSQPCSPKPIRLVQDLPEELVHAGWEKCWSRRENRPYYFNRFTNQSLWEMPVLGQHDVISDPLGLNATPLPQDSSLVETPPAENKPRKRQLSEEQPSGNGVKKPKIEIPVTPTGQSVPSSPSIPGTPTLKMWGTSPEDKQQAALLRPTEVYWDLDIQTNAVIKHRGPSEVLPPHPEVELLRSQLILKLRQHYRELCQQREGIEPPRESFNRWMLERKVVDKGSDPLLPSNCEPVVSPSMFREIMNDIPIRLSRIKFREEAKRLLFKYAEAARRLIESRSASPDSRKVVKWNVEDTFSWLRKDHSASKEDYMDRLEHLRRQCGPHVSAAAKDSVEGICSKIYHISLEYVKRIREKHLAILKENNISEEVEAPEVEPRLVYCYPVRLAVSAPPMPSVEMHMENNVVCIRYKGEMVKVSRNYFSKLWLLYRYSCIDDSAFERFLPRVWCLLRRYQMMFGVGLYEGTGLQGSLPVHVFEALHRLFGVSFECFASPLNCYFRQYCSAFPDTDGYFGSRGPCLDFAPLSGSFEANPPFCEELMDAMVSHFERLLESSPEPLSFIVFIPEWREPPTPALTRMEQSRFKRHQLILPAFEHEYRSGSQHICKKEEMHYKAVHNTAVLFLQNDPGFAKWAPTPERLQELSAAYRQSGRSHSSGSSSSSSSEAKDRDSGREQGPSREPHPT
inactive: [1] 0.03 | [2] -0.012 | [3] 0.088 | [4] 0.023 | [5] 0.005 | [6] 0.029 | [7] -0.223 | [8] 0.011 | [9] -0.001 | [10] -0.036

PRKAR2A (UniProt P13861)
inactive: [1] -0.01 | [2] 0.033 | [3] 0.055 | [4] 0.011 | [5] -0.013 | [6] 0.009 | [7] 0.065 | [9] -0.012 | [10] -0.154
active: [8] -0.26

PIP4P2 (UniProt Q8N4L2)
Sequence of UniProt Q8N4L2 (Q8N4L2 whole entry, looked up): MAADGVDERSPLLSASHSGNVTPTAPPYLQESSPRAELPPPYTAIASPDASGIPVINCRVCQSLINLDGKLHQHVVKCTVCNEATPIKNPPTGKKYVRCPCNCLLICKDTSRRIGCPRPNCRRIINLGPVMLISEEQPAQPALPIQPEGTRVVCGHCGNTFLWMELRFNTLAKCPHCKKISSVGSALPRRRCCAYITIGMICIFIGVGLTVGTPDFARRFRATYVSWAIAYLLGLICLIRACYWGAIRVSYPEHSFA
inactive: [1] 0.038 | [2] 0.031 | [3] 0.311 | [4] 0.039 | [5] 0.01 | [6] -0.016 | [7] 0.022 | [8] 0.03 | [9] 0.038 | [10] -0.16

PRMT7 (UniProt Q9NVM4)
inactive: [1] 0.058 | [2] -0.006 | [3] 0.018 | [4] -0.02 | [5] 0.001 | [6] -0.013 | [7] 0.013 | [8] 0.003 | [9] 0.045 | [10] 0.009

PCF11 (UniProt O94913)
inactive: [1] 0.042 | [2] 0.012 | [3] 0.015 | [4] 0.02 | [5] -0.029 | [6] -0.045 | [7] 0.081 | [8] -0.018 | [9] -0.003 | [10] 0.006

PPP1R8 (UniProt Q12972)
Sequence of UniProt Q12972 (Q12972 whole entry, looked up): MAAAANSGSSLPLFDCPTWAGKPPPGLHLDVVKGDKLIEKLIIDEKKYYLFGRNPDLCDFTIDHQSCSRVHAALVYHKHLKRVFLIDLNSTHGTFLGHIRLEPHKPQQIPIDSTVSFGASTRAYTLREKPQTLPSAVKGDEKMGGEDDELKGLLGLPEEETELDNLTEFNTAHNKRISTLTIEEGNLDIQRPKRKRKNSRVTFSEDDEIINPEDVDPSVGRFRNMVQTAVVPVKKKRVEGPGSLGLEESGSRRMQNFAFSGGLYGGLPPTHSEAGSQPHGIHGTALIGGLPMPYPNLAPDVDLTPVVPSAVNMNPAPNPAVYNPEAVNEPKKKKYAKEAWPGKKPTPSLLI
active: [7] -0.28
inactive: [1] 0.049 | [2] -0.011 | [3] -0.032 | [4] 0.08 | [5] -0.007 | [6] -0.031 | [8] 0.176 | [9] -0.038 | [10] 0.015

PRKD2 isoform 3 (UniProt Q9BZL6)
active: [4] -0.358
inactive: [1] 0.041 | [2] -0.048 | [3] 0.034 | [5] -0.131 | [6] 0.097 | [7] 0.038 | [8] -0.07 | [9] 0 | [10] 0.085

PGGT1B (UniProt P53609)
Sequence of UniProt P53609 (P53609 whole entry, looked up): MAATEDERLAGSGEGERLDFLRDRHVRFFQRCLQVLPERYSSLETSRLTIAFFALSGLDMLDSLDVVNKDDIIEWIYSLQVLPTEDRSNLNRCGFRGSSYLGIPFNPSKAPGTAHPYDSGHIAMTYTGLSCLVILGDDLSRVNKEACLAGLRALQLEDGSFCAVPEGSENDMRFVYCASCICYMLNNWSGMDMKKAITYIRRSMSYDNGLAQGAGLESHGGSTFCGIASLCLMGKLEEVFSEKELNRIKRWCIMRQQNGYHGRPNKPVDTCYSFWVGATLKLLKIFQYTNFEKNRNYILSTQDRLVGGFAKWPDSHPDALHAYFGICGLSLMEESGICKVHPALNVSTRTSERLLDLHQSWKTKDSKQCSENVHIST
inactive: [1] -0.159 | [2] 0.004 | [3] 0 | [4] -0.041 | [5] 0.1 | [6] 0.006 | [7] 0.011 | [8] 0.008 | [9] 0.028 | [10] -0.029

PDPK1 (UniProt O15530)
Sequence of UniProt O15530 (O15530 whole entry, looked up): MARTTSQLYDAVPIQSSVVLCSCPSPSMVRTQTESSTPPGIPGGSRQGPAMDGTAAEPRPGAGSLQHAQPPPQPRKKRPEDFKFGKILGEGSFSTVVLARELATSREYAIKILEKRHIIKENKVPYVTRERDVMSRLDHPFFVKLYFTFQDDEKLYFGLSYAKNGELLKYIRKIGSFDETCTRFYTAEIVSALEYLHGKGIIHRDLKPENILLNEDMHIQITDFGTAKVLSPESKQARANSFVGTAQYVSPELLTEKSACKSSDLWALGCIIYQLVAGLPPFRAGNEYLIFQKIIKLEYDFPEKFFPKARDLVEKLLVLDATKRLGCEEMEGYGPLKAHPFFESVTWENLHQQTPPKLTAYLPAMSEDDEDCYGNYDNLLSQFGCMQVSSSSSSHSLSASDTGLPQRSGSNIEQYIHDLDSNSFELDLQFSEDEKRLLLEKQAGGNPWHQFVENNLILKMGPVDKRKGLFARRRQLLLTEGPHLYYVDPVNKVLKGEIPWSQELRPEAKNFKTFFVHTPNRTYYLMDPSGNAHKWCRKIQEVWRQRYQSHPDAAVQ
inactive: [1] -0.03 | [2] -0.002 | [3] -0.027 | [4] -0.06 | [5] -0.047 | [6] 0.012 | [7] 0.041 | [8] -0.017 | [9] -0.025 | [10] 0.133

PSMB9 (UniProt P28065)
Sequence of UniProt P28065 (P28065 whole entry, looked up): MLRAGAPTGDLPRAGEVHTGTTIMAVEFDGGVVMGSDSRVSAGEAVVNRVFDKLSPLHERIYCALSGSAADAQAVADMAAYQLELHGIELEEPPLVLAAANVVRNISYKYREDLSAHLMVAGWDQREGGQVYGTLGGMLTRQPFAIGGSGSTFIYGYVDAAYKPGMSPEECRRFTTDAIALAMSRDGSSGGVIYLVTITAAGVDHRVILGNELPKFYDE
active: [4] 0.335
inactive: [1] -0.105 | [2] 0.037 | [3] 0.158 | [5] 0.028 | [6] -0.06 | [7] -0.165 | [8] 0.027 | [9] 0.037 | [10] 0.018

PCBP3 (UniProt P57721)
inactive: [1] 0.021 | [2] -0.007 | [3] -0.007 | [4] -0.003 | [5] 0.006 | [6] -0.011 | [7] -0.062 | [8] 0.032 | [9] 0.014 | [10] -0.047

PI4KA (UniProt P42356)
Sequence of UniProt P42356 (P42356 whole entry, looked up): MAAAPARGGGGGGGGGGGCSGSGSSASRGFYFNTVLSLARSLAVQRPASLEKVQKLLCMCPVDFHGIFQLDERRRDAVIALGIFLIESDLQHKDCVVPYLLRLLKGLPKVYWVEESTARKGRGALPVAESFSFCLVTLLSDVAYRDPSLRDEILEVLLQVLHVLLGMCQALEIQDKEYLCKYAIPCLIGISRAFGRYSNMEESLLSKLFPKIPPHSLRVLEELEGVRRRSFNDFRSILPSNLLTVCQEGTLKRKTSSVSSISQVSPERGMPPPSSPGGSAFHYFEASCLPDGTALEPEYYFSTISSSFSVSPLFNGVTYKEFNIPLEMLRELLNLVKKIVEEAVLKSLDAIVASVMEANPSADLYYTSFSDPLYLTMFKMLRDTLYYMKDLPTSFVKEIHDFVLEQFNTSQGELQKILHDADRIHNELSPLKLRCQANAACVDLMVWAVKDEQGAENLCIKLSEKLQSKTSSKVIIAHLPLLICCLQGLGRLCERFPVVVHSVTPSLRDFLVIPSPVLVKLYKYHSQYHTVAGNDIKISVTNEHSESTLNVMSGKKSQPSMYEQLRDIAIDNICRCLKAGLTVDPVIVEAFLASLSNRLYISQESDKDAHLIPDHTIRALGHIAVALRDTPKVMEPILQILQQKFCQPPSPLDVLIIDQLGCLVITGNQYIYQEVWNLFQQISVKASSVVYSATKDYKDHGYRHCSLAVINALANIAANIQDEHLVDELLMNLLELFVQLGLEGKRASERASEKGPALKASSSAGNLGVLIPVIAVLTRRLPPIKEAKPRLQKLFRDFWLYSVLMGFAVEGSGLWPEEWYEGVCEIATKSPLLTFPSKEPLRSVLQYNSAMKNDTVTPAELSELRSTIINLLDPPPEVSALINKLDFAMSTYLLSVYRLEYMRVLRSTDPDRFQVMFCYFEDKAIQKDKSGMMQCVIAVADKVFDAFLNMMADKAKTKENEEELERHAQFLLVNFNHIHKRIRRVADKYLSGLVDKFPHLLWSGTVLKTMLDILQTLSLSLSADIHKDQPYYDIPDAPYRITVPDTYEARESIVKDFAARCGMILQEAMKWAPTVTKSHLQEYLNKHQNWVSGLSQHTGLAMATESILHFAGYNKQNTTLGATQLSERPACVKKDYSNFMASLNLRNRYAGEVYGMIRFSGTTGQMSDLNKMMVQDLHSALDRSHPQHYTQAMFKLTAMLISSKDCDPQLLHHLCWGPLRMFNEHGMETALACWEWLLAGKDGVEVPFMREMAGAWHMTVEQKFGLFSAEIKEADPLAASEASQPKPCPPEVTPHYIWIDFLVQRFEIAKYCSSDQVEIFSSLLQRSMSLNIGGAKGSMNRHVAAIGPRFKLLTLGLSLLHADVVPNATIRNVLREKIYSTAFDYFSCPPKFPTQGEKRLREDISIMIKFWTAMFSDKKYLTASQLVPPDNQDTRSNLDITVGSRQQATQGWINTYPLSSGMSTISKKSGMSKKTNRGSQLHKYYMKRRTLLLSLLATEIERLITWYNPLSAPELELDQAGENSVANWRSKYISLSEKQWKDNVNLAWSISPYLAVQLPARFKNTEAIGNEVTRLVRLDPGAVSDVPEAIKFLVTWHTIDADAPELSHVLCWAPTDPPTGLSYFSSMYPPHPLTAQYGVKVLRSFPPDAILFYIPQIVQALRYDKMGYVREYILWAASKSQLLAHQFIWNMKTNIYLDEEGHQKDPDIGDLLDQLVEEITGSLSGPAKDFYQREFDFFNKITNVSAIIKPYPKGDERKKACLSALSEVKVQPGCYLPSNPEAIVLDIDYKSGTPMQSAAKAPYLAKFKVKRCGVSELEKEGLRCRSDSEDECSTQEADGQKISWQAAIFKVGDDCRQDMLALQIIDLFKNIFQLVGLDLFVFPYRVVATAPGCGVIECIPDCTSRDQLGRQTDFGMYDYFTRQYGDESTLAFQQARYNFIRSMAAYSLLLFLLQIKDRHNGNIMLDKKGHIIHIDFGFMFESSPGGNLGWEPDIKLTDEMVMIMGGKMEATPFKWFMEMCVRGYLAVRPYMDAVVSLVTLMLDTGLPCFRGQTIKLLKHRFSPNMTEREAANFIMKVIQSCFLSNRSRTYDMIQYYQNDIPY
inactive: [1] 0.005 | [2] 0.014 | [3] 0 | [4] 0.007 | [5] -0.064 | [6] 0.019 | [7] -0.069 | [8] 0.164 | [9] 0.016 | [10] 0.056

PLIN2 (UniProt Q99541)
inactive: [1] 0.014 | [2] -0.01 | [3] 0.073 | [4] 0.033 | [5] 0.003 | [6] 0.048 | [7] 0.033 | [8] -0.181 | [9] 0.019 | [10] 0.007
